# Inconclusive results are not listed. A call without a number means that no potency is given here. Values without a mark were called inactive. Calls of active or inactive are those of the source. Calls follow the shape of the dose curve; as a rule, active = well fitted inhibition curve with a large enough effect; inconclusive = small, poorly fitted or top-dose-only effect; inactive = flat fitted curve, though single readings scatter.
# Columns and labels:
# [1] = qHTS profiling for inhibitors of Plasmodium falciparum proliferation (AID 504749); also: nearly all actives have a fitted effect of over 60% in size; conditions: P. falciparum in erythrocytes, SYBR Green DNA, 72 h
# Summary of the method: (§1)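 In a 72 h erythrocytic culture (37 C, humidified, 5% CO2) at 2.5% hematocrit and 0.3% starting parasitemia, compounds were tested; SYBR Green I in detergent lysis buffer stained parasite DNA overnight.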
# 7G8 = test: as above; conditions: P. falciparum in erythrocytes, SYBR Green DNA, 72 h; series mostly up to 28.7 µM
# Summary of the method: as §1
# AA1029 = test: as above; conditions: P. falciparum in erythrocytes, SYBR Green DNA, 72 h; series mostly up to 28.7 µM
# Summary of the method: as §1
# AS120 = test: as above; conditions: P. falciparum in erythrocytes, SYBR Green DNA, 72 h; series mostly up to 28.7 µM
# Summary of the method: as §1
# ATS189 = test: as above; conditions: P. falciparum in erythrocytes, SYBR Green DNA, 72 h; series mostly up to 28.7 µM
# Summary of the method: as §1
# ATS95 = test: as above; conditions: P. falciparum in erythrocytes, SYBR Green DNA, 72 h; series mostly up to 28.7 µM
# Summary of the method: as §1
# 3D7 = test: as above; conditions: P. falciparum in erythrocytes, SYBR Green DNA, 72 h; series mostly up to 28.7 µM
# Summary of the method: as §1
# [2] = at 28.7 µM (top of the series), parasite line A
# [3] = at 28.7 µM (top of the series), parasite line B
# Potency is read from the fitted curve at half-maximal effect.
structure (smiles),measurement,setting,value
O=S(=O)(O)O,"activity, negative = inhibition",[1]; [2],-14.8%
same,"activity, negative = inhibition",[1]; [3],2.3%
same,Potency,7G8,inactive
same,Potency,AA1029,inactive
same,Potency,AS120,inactive
same,Potency,ATS189,inactive
same,Potency,ATS95,inactive
CCN(CC)CCOc1ccc(-c2nc3cc(Cl)ccc3s2)cc1,Potency,7G8,11.2 µM (active)
same,Potency,AS120,inactive
same,Potency,ATS189,inactive
O=C(Nc1cccc(C(F)(F)F)c1)c1cc(Br)cc(Br)c1O,Potency,[1]; parasite line B,10 µM (active)
same,Potency,7G8,6.31 µM (active)
same,Potency,AS120,12.6 µM (active)
O=S(=O)(O)c1cc(O)c2c(N=Nc3ccc(Nc4ccccc4)c4c(S(=O)(=O)O)cccc34)cc(S(=O)(=O)O)cc2c1,Potency,3D7,inactive
same,Potency,AA1029,inactive
same,Potency,ATS189,inactive
same,Potency,ATS95,inactive
CC(=O)Oc1c(C)cc(OCC(O)CNC(C)C)c(C)c1C (stereo not given),Potency,3D7,inactive
same,Potency,7G8,inactive
same,Potency,AA1029,inactive
same,Potency,AS120,inactive
same,Potency,ATS189,inactive
same,Potency,ATS95,inactive
C=CCSSSCC=C,"activity, negative = inhibition",[1]; [2],1.87%
same,"activity, negative = inhibition",[1]; [3],3.6%
same,Potency,3D7,inactive
same,Potency,7G8,inactive
same,Potency,AA1029,inactive
same,Potency,AS120,inactive
same,Potency,ATS189,inactive
same,Potency,ATS95,inactive
CC[C@@]1(O)C(=O)OCc2c1cc1n(c2=O)Cc2cc3c([N+](=O)[O-])cccc3nc2-1,Potency,[1]; parasite line A,4.47 µM (active)
same,Potency,3D7,5.01 µM (active)
same,Potency,7G8,5.01 µM (active)
same,Potency,AA1029,7.08 µM (active)
same,Potency,AS120,5.01 µM (active)
same,Potency,ATS189,7.94 µM (active)
same,Potency,ATS95,5.01 µM (active)
CC1(C)C(C=C(Cl)Cl)C1C(=O)OCc1cccc(Oc2ccccc2)c1 (stereo not given),"activity, negative = inhibition",[1]; [2],-2.63%
same,"activity, negative = inhibition",[1]; [3],-6.77%
same,Potency,3D7,inactive
same,Potency,AA1029,inactive
same,Potency,AS120,inactive
same,Potency,ATS189,inactive
same,Potency,ATS95,inactive
CC(C)N=c1cc2n(-c3ccc(Cl)cc3)c3ccccc3nc-2cc1Nc1ccc(Cl)cc1,"activity, negative = inhibition","[1]; at 12.8 µM (top of the series), parasite line A",-13.2%
same,"activity, negative = inhibition","[1]; at 12.8 µM (top of the series), parasite line B",-1.3%
same,Potency,7G8,3.98 µM (active)
same,Potency,AA1029,inactive
same,Potency,AS120,inactive
same,Potency,ATS189,inactive
same,Potency,ATS95,inactive
Cc1ccccc1,"activity, negative = inhibition",[1]; [2],1.71%
same,"activity, negative = inhibition",[1]; [3],0.119%
same,Potency,3D7,inactive
same,Potency,7G8,inactive
same,Potency,AA1029,inactive
same,Potency,AS120,inactive
same,Potency,ATS189,inactive
same,Potency,ATS95,inactive
CCOC(=O)C1=C(C)NC(C)=C(C(=O)OCC)C1c1ccccc1C=CC(=O)OC(C)(C)C,Potency,[1]; parasite line A,11.2 µM (active)
same,Potency,3D7,11.2 µM (active)
same,Potency,7G8,7.94 µM (active)
same,Potency,AA1029,8.91 µM (active)
same,Potency,AS120,8.91 µM (active)
same,Potency,ATS95,10 µM (active)
O=C(O)c1cc(=O)c2c3nc4ccccc4oc-3cc(=O)c2[nH]1,"activity, negative = inhibition",[1]; [2],-19%
same,"activity, negative = inhibition",[1]; [3],-11.6%
same,Potency,3D7,14.1 µM (active)
same,Potency,7G8,1.26 µM (active)
same,Potency,AA1029,inactive
same,Potency,ATS189,inactive
same,Potency,ATS95,inactive
CC(=O)Oc1cc(C)c(OC(C)=O)c2ccccc12,Potency,3D7,8.91 µM (active)
same,Potency,7G8,5.01 µM (active)
same,Potency,AS120,10 µM (active)
Nc1c(Br)cc(Br)cc1CNC1CCC(O)CC1 (stereo not given),"activity, negative = inhibition",[1]; [2],8.81%
same,"activity, negative = inhibition",[1]; [3],-8.99%
same,Potency,3D7,inactive
same,Potency,7G8,inactive
same,Potency,AA1029,inactive
same,Potency,AS120,inactive
same,Potency,ATS189,inactive
same,Potency,ATS95,inactive
Cc1c(C)c2c(c(C)c1O)CC[C@@](C)(CCC[C@@H](C)CCC[C@@H](C)CCCC(C)C)O2,"activity, negative = inhibition",[1]; [3],18%
same,Potency,3D7,inactive
same,Potency,7G8,inactive
same,Potency,AA1029,inactive
same,Potency,ATS189,inactive
same,Potency,ATS95,inactive
C[C@H]1C[C@H]2[C@@H]3CCC4=CC(=O)C=C[C@]4(C)[C@@]3(F)[C@@H](O)C[C@]2(C)[C@@]1(O)C(=O)CO,"activity, negative = inhibition",[1]; [2],15.5%
same,"activity, negative = inhibition",[1]; [3],5.52%
same,Potency,3D7,inactive
same,Potency,AA1029,inactive
same,Potency,AS120,inactive
same,Potency,ATS189,inactive
same,Potency,ATS95,inactive
CCCCCCOc1ccc(C(=N)N(CCCC)CCCC)c2ccccc12,Potency,[1]; parasite line A,7.08 µM (active)
same,Potency,3D7,5.01 µM (active)
same,Potency,7G8,4.47 µM (active)
same,Potency,ATS189,10 µM (active)
CCOc1ccc(N=Nc2ccc(N)cc2N)cc1,"activity, negative = inhibition",[1]; [3],14.7%
same,Potency,3D7,inactive
same,Potency,AA1029,inactive
same,Potency,AS120,inactive
same,Potency,ATS95,inactive
O=C1CSC2(CCN(CCCN3c4ccccc4Sc4ccc(Cl)cc43)CC2)N1,"activity, negative = inhibition",[1]; [2],-17.8%
same,"activity, negative = inhibition",[1]; [3],-28.1%
same,Potency,7G8,11.2 µM (active)
C#C[C@]1(O)CC[C@H]2[C@@H]3CCC4=CCCC[C@@H]4[C@H]3C(=C)C[C@@]21CC,Potency,7G8,inactive

# Reference: PubChem BioAssay (NCATS)
